# Screening results (PubChem BioAssay)
# Sm TGR block: blocks Schistosoma mansoni thioredoxin glutathione reductase. Q962Y6. Potency, µM (series often up to 114 µM), for the others: at the top dose activity change, negative = inhibition, usual class: inhibitors. AID 485364. purified TGR, DTNB reduction, TNB absorbance 405 nm. 360,000 tested, 3% active; also: % is scaled to controls: 0 for no effect and ±100 for the full control effect; nearly all actives have a fitted effect of over 60% in size
#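 TGR 20 nM + NADPH 100 uM (dispensed conc.), cpd preinc 15 min RT; start with NADPH (500 uM addition) then DTNB (15 mM addition). Kinetic TNB absorbance, 405 nm filter. Four-parameter Hill fit across titration.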
# Pf growth 48h: P. falciparum growth inhibition at 48 hours (one generation); P. falciparum luciferase growth in erythrocytes, 48 h; Potency, µM (titrated, usually from 28.7 µM), for inactives: at the top dose activity change, negative = inhibition, hits mostly inhibitors; 310,000 tested, 5.9% active; AID 504832; also: % is scaled to controls: 0 for no effect and ±100 for the full control effect
#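 In quantitative HTS format, infected erythrocytes bearing luciferase-reporter parasites were treated for a single generation at 37 C. Luminescence after adding detection reagent served as the growth measure.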
# NS1 function inh: blocks influenza NS1 protein function; Potency, µM (titrated, usually from 46.1 µM), for inactives: at the highest dose activity, positive = more growth; AID 2326; 270,000 tested, 0.4% active; calls by dose curve; also: actives are rising curves; nearly all actives have a fitted effect of over 50% in size
#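 Growth recovery, yeast-based: influenza A NS1 expressed in S. cerevisiae causes slow growth, and suppressors are detected by OD600. The parent strain without NS1 is used as positive control.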
# AMA1 RON2 block: inhibitors of Plasmodium falciparum AMA1-RON2 interaction | AlphaScreen AMA1-biotinylated RON2 peptide binding | Potency, µM (series often up to 58.2 µM), for the others: at the highest dose activity change, negative = inhibition, hits mostly inhibitors | 360,000 tested, 0.2% active;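 also: 0% = vehicle wells and -100% = peptide control; nearly all actives have a fitted effect of over 45% in size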
#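 AMA1 (3D7) with his tag at 25 nM final met compounds first, then biotinylated RON2 peptide at 25 nM; detection used donor plus acceptor beads, 10 µg/mL apiece, read by AlphaScreen after 30 min at room temperature.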
# Pf growth 96h: inhibits malaria parasite growth, 96 h; Potency, µM (series often up to 28.7 µM), without a hit: at the highest dose activity change, negative = inhibition, hits mostly inhibitors; P. falciparum luciferase reporter growth, 96 h; 320,000 tested, 6.9% active; also: % is scaled to controls: 0 for no effect and ±100 for the full control effect
#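 Plates of compound plus infected erythrocytes (2% hematocrit, 0.05% parasitemia final) incubate 96 hours, 37 C, 5% CO2. Detection reagent added; reduced luminescence from the parasites' luciferase reporter flags inhibition.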
# * marks the source's active call; other numbers are inactive results; ? = inconclusive; . = not tested or not shown; [ ] = dose if it differs, or a comment. Only some compounds are listed: those with a hit (about 11% of all), similar ones and a draw of the others. Unless noted, calls follow the shape of the dose curve; as a rule, active = well fitted curve in the direction sought with a large enough effect; inconclusive = small, poorly fitted or top-dose-only effect, or another doubt; inactive = no such curve, though single readings can be large; an effect the other way counts as inactive or inconclusive. Potency is read from the fitted curve at half-maximal effect.
SMILES,Sm TGR block,Pf growth 48h,NS1 function inh,AMA1 RON2 block,Pf growth 96h
CCN1CCN(c2cc(C(C)C)nc3c(-c4ccccc4)c(C)nn23)CC1,11%,?,-3%,?,15µM*
CS(=O)(=O)N(CC(=O)NCCSCc1ccccc1)c1ccccc1Br,-26%,8%,-3%,-2%,7.4µM*
COCCCNC(=O)Cn1nc(-c2cccc(OC)c2)ccc1=O,1%,8%,7%,2%,10µM*
COCCNC(=O)Cn1nc(-c2ccccc2F)ccc1=O,-19%,16%,12%,7%,3.7µM*
Cn1c(SCC(=O)c2ccccc2)nnc1-c1ccc(O)cc1,1%,.,13%,3%,20%
COC(=O)[C@@]12CCCCN1[C@H](c1ccc(SC3CCCCC3)c(OC)c1)[C@@H]1C(=O)N(C)C(=O)[C@@H]12,-21%,8.3µM*,.,-14%,8.3µM*
O=C(Oc1c(CN2CCOCC2)cc(Cl)c2cccnc12)c1ccccc1F,1%,-13%,.,-31%,2.1µM*
Cc1ncsc1C(=O)N1N=C2/C(=C/c3ccccc3)CCCC2C1c1ccccc1 (centres undefined),12%,?,10%,9%,?
Cc1ccc(/C=N/NC(=S)NCCc2ccccc2)s1,?,12µM*,.,81%,?
COc1ccc(C(C[N+](=O)[O-])c2c(-c3ccccc3)cc3ccccn23)cc1 (centres undefined),-30%,?,26%,-4%,5%[5.75 µM]
COc1cc2ncc(C(=O)c3ccc(C)cc3)c(N3CCCCC3)c2cc1OC,-7%,.,.,.,.
CCOc1cc(C)c(-c2onc(C(F)(F)F)c2-c2csc(C)n2)c(O)c1,14%,1.7µM*,-118%,1%,1.9µM*
CCOc1ccc(CNCc2c(C(=O)O)c(C)n(Cc3ccc(F)cc3Cl)c2C)cc1,-14%,.,.,.,.
COc1ccccc1NC(=O)c1sc2nc(C)c(C(=O)Nc3ccc(C)cc3C)c(-c3ccco3)c2c1N,0%,.,.,.,.
Cc1ccccc1N(CC(=O)NCCSCc1ccccc1)S(C)(=O)=O,1%,-14%,9%,2%,12µM*
Cc1ccc(/C=C/C(=O)OCC(=O)NCCN2C(=O)CSC2=O)o1,25µM*,12%,.,-2%,34%
CCOC(=O)C1=CNS(=O)(=O)NC1c1ccc(C)cc1 (centres undefined),.,.,.,-1%,.
COc1ccccc1NC(=O)c1cc(S(=O)(=O)NCc2ccccc2)ccc1F,-1%,?,.,3%,5.2µM*
Clc1ccc(SCCn2ccnc2)cc1,2%,-17%,-10%,16%,13µM*
COC(=O)CC1Oc2ccc(C)cc2NC1=O (centres undefined),-12%,.,-8%,12%,9.3µM*
OCCNc1ncnc2c1c(-c1ccccc1)c(-c1ccccc1)n2Cc1ccco1,?,.,18%,-14%,-15%
O=C(CN1C(=O)/C(=C/c2c(F)cccc2Cl)Oc2ccccc21)NCc1ccco1,-3%,?,.,.,58%
COc1ccccc1/C=N/NC(=O)CN(C1=NS(=O)(=O)c2ccccc21)c1ccccc1,-2%,1%,-16%,6%[11.6 µM],0.15µM*
O=C1Nc2cc(C(=O)N3CCOCC3)ccc2S/C1=C\c1ccccc1,2%,?,18%,6%,54%
COC(=O)N1C(=O)[C@@](c2ccc(OC)cc2)(C(C)C)N1C(=O)OC,28µM*,-9%,-39%,30%,2%
SMILES,Sm TGR block,Pf growth 48h,NS1 function inh,AMA1 RON2 block,Pf growth 96h
CC(C)c1ccc(Nc2c(-c3ccsc3)nc3ccc(Cl)cn23)cc1,6%,.,.,.,.
C[C@H](CO)N1C[C@H](C)[C@@H](CN(C)C(=O)Nc2ccc(F)cc2)OCc2cnnn2CCCC1=O,.,.,.,9%,.
Cc1nc(-c2ccc(Cl)cc2)sc1C1(C)CC(c2cccc([N+](=O)[O-])c2)=NO1 (centres undefined),-22%,1%,-7%,-17%,57%
C#CCOCCOCCOCCNc1nc(N2CCN(C(=O)[C@H]([C@@H](C)CC)n3cc([C@@H](N)CC(C)C)nn3)CC2)nc(N2CCN(C(=O)[C@H](Cc3cc4ccccc4[nH]3)n3cc([C@@H](N)Cc4ccc(O)cc4)nn3)CC2)n1,?,?,6%,-10%,?
Cc1cccn2c(=O)c3cc(C(=O)NCCc4ccccc4)c(=N)n(Cc4ccco4)c3nc12,-1%,1.5µM*,18%,9%,?
CCCCNS(=O)(=O)c1ccc2nc(-c3cccnc3)cc(C(=O)NCCCN(CC)CC)c2c1,3%,12µM*,.,.,?
CC(C)=C1CCC(C)CC1=NNC(N)=S (centres undefined),.,.,.,28%,.
FC(F)(F)c1cccc(N2CCN(C(=S)NC3CCCC3)CC2)c1,-9%,?,1%,-8%,13µM*
CCOC(=O)c1c(C)[nH]c(C)c1C(=O)COC(=O)/C=C/c1ccc(OC(F)F)cc1,3%,?,-15%,-10%,?
S=C(Nc1ccc(Cl)cc1)NC1CC2CCC(C1)N2Cc1ccccc1 (centres undefined),-31%,3.3µM*,-8%,0%,22%
COc1cc(CN2CC=C(c3ccc(F)cc3)CC2)cc(OC)c1,1%,-4%,2%,-11%,-104%
Cc1oc2ccc(O)c(CN(C)Cc3ccccc3)c2c1C(=O)Nc1cccc(C(F)(F)F)c1,-1%,.,.,.,.
COc1ccc(-c2[nH]ncc2CN(C)Cc2ccccn2)c(OC)c1,-13%,0%,5%,104%,13µM*
CCOC(=O)c1sc2c(c1C)c(=O)c(C(=O)OCC)cn2CC,-20%,2.3µM*,0%,-1%,8%
C=C1C(=O)O[C@@H]2C[C@@H](C)[C@@H]3C=CC(=O)[C@@]3(C)[C@@H](OC(C)=O)[C@H]12,0%,2.1µM*,-4%,2%,2.9µM*
S=c1[nH]cnc2scc(-c3ccccc3)c12,-22%,?,10%,14%,0.33µM*
O=c1c(Cc2c(F)cccc2Cl)c(O)ccn1CCCn1ccnc1,3%,-9%,5%,-3%,-13%
Cc1cccc(-n2c(Cc3ccccc3)nnc2SCc2ccc([N+](=O)[O-])cc2)c1,-6%,?,-9%,-15%,7.4µM*
Cc1cccc(NS(=O)(=O)c2ccc3c(c2)[C@H]2C=CC[C@H]2[C@@H](c2ccc(F)cc2)N3)c1,-4%,.,.,.,.
CCOc1ccc(CN(C)Cc2cc(=O)oc3c(C)c(C)ccc23)cc1OC,.,.,.,-21%,.
C#CCOCCOCCOCCNc1nc(N2CCN(C(=O)[C@H](Cc3ccc(O)cc3)n3cc([C@@H](N)C(C)CC)nn3)CC2)nc(N2CCN(C(=O)[C@H](Cc3cc4ccccc4[nH]3)n3cc([C@@H](N)Cc4ccc(O)cc4)nn3)CC2)n1 (some centres undefined),0%,10µM*,-47%,.,?
Cc1ccc(-c2cn3cccnc3n2)cc1NC(=O)C(C)(C)Oc1ccc(Cl)cc1,0%,.,.,.,.
CCc1ccc(N/C(N)=N/c2nc(CSc3ncccn3)cc(=O)[nH]2)cc1,3%,-2%,5%,2%,?
COc1ccc(Cc2nnc(NC(=O)Nc3ccc(F)cc3)s2)cc1,-15%,?,5%,3%,?
